Screens from PubChem.
This is a sample that favours compounds with a hit; in the whole collection about 8.1% have one here.
SW480 rerep: DNA re-replication induction in SW480 cells; Potency, µM (doses to about 46.1 µM), without a hit: at the top dose re-replication activation, most hits filed as activators; AID 624297; 340,000 tested, 1.8% active; SW480 DNA re-replication, Hoechst DNA content imaging, 48 h; further: % of control where 0% means no effect; nearly all actives have a fitted effect of over 55% in size
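Image-based DNA-content assay: after two days of treatment, nuclei were labelled with the DNA dye Hoechst and imaged, and hits were compounds raising the count of nuclei showing high fluorescence intensity.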
KB-3-1 tox: kills parental KB-3-1 adenocarcinoma cells. KB-3-1 viability, CellTiter-Glo ATP luminescence, 72 h. 400,000 tested, 1.4% active. Potency, µM (doses to about 46.1 µM), hits mostly cytotoxic; further: on the % scale 0 is the no-effect control and ±100 the full control effect; nearly all actives have a fitted effect of over 60% in size
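72 h, 37 °C compound treatment of KB-3-1 parental cells; CellTiter-Glo added, 10 min, luminescence read. Data corrected against DMSO-only plates and normalized before curve fitting.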
ELG1 DNA repair: ELG1-dependent DNA repair inhibition; HEK293T ELG1-luciferase reporter, luminescence, 16 h; DNA damage induced by 5-fluorouridine; Potency, µM (top dose mostly 46.1 µM), for inactives: at the top dose activity change, negative = inhibition, hits mostly inhibitors; 330,000 tested, 2.3% active; further: on the % scale 0 is the no-effect control and ±100 the full control effect; nearly all actives have a fitted effect of over 55% in size
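In this reporter screen, reduction of luminescence relative to DMSO vehicle indicated activity. Compounds and 5-fluorouridine were added together to 2,000 cells per well, incubated for 16 hr at 37 °C, then developed with ONE-Glo.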
KB-V1 MDR tox: kills drug-selected multidrug resistant KB-V1 cells | Potency, µM (top dose mostly 46.1 µM), usual class: cytotoxic | 400,000 tested, 3.4% active | KB-V1 MDR cells viability, CellTiter-Glo, 72 h; further: on the % scale 0 is the no-effect control and ±100 the full control effect; nearly all actives have a fitted effect of over 60% in size
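Luminescent ATP read-out (CellTiter-Glo, 10 min) measures survival of drug-selected KB-V1 MDR cells after 72 h, 37 degrees C compound exposure. Medium: phenol-red-free DMEM, 10% FBS. Values from fitted concentration-response curves.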
MCF10A rerep: DNA re-replication induction in MCF 10a cells. MCF 10A DNA re-replication, Hoechst nuclear intensity, 48 h. Potency, µM (titrated, usually from 46.1 µM), inactives show at the top dose activity, positive = re-replication, usual class: activators. 350,000 tested, 2.9% active. AID 624296; further: % of control where 0% means no effect; nearly all actives have a fitted effect of over 50% in size
* = called active by the depositor; i = inactive; ? = inconclusive; · = no result shown; [ ] = remark or other dose. The call rests on the fitted dose curve; in most records, active means well fitted curve in the direction sought with a large enough effect; inconclusive means small, poorly fitted or top-dose-only effect, or another doubt; inactive means no such curve, though single readings can be large; an effect the other way counts as inactive or inconclusive. Potency means the concentration at half of the fitted maximal effect.

SMILES	SW480 rerep	KB-3-1 tox	ELG1 DNA repair	KB-V1 MDR tox	MCF10A rerep
Cc1ccc(C2(C)NC(=O)N(CC(=O)NCCC3=CCCCC3)C2=O)cc1 (stereo not drawn)	-1.2%[9.22 µM]	i	4.9%	i	-5.2%
COc1ccc(C(=O)Nc2cc(C(=O)c3ccccc3)c(C)oc2=O)cc1	?	i	28.7%	i	?
CCOC(=O)COc1ccc([N+](=O)[O-])cc1-c1ccnc2cc(-c3ccc(C)cc3)nn12	·	i	·	i	·
COc1cc(C(=O)N/N=C/c2ccc(OC(=O)c3ccccc3Cl)cc2)ccc1O	1.5%	·	1.1%	·	20.0%
O=C(Nc1ccccc1N1CCCC1)C1CCN(S(=O)(=O)c2ccccc2C(F)(F)F)CC1	1.5%	i	?	?	20.8%
CC1=CC2=NC(=O)/C(=C\c3cc(C)n(-c4ccc(F)cc4)c3C)C(=N)N2O1	?	i	8.0%	i	?
Cc1cc(Cl)ccc1OCC(=O)NCC(c1cccs1)N1CCOCC1 (stereo not drawn)	-99.0%	?	-20.3%	7.31µM*	-1.6%
COC(=O)c1ccc(CN(c2ccc(C(=O)O)c(O)c2)S(=O)(=O)c2ccc(Cl)c([N+](=O)[O-])c2)cc1	-0.8%	i	-3.0%	i	3.66µM*
CCCN1CCN(C(=S)Nc2ccc3nc(N4CCN(CC)CC4)cc(C)c3c2)CC1	?	i	-4.9%	i	18.4µM*
CC1=C(C(=O)N2CCCCCC2)CC(CC(=O)NC2CCCC2)C(=O)N1CCC1=CCCCC1 (stereo not drawn)	·	i	·	?	·
Cc1cc(C)nc(N2CCC(C(=O)NCc3ccco3)CC2)n1	-7.2%	i	6.5%	16.4µM*	2.5%
CNc1ccccc1C(C)(C)c1cc(-c2cccc(Br)c2)no1	26.0%	23.1µM*	9.2µM*	i	14.6µM*
COc1ccc(Nc2oc(COc3ccccc3OC)nc2C#N)cc1	-8.5%	i	-18.7%	i	?
Cc1ccc(/C=C2/SC(=S)N(CCCC(=O)Nc3ccc(O)cc3)C2=O)cc1	?	?	16.0%	?	?
Nc1nc(SCc2nc(-c3ccccc3)no2)[nH]c(=O)c1-c1ccccc1	10.2%	i	-19.2%	18.4µM*	12.7%
Clc1ccc(-c2nnc(CSc3nnc(-c4cccs4)n3Cc3ccccc3)o2)cc1	2.4%	?	-17.5%	?	?
COc1cccc(/C=N/NC(=O)C(=O)N/N=C/c2cccc(OC)c2O)c1O	6.51µM*	?	?	i	3.2%
CCOC(=O)C1CCN(C(=O)c2ccc(Cl)c(S(=O)(=O)N3CCCC3)c2)CC1	0.6%	i	?	?	11.0%
COC(=O)c1ccccc1CC1SC(N)=NC1=O (stereo not drawn)	8.7%	i	-4.6%	i	-0.9%
O=C(c1cccc(F)c1)N1CCc2ccccc21	1.4%	i	8.1%	i	0.184µM*
CC(=O)N1CCN(S(=O)(=O)c2ccc3c(c2)OCCO3)CC1	-17.0%	?	?	i	-4.4%
Cc1c(OCC(=O)NCCCN2CCCC2=O)ccc2c3c(c(=O)oc12)CCCC3	-15.8%	i	12.6%	i	-0.8%
Cc1ccc2nc(-c3ccccc3)cc(C(=O)NCC3CCCO3)c2c1 (stereo not drawn)	13.0%	i	-2.3%	?	24.4%
Cc1ccc2cc(C)c3nnc(SCC(=O)Nc4nc5c(s4)CCCC5)n3c2c1C	?	i	-23.3%	18.4µM*	?
Cc1ccc(NC(=O)CN(C)C(=O)Cc2c[nH]c3ccccc23)cc1	-7.3%	i	22.7%	18.4µM*	10.8%
COc1ccc(-c2cn3cc(C)ccc3n2)cc1OC	-5.6%	i	?	6.51µM*	0.2%
O=C(Oc1cccc(/C=N/Nc2nc(Nc3ccccc3)nc(N3CCOCC3)n2)c1)c1ccco1	?	i	9.2µM*	14.6µM*	?
Cc1ccc(N(CC(=O)Nc2ccc(C)cc2C)S(=O)(=O)N2CCCC2)cc1	-0.4%	i	-5.7%	i	?
Cc1[nH]c2ccccc2c1/C=N/Nc1nc(Nc2ccc(F)cc2)nc(N2CCOCC2)n1	0.5%	i	20.6µM*	i	5.1%
